Measured values published in PubChem BioAssay.
For some of these results: Potency and affinity values are given separately. The source made the active and inactive calls. Unless noted, no rule for the calls is given here.

Columns and labels:
[1] = antimalarial activity against Dd2 strain (AID 2302;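 active = growth inhibition above 50% at the single 2 µM test dose, taken to imply half-maximal potency below 2 µM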;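 also: 0% = DMSO untreated growth and 100% = chloroquine plus artemisinin killed control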); conditions: P. falciparum Dd2 in RBCs, LDH growth readout, 72 h; at 2 µM; active compounds read high
[2] = HepG2 cytotoxicity, primary screen, cytotoxicity control for P. falciparum antimalarial project, cell-based, ATP luminescence (AID 2303;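 active = inhibition above 50%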;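 also: 0% = DMSO wells and 100% = digitonin-killed cells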); conditions: HepG2 viability, 24-48 h, at 10 µM, active compounds read high
[3] = biological target: L-lactate dehydrogenase (Plasmodium falciparum (isolate CDC / Honduras)) (UniProt Q27743); experiment: PfLDH activity inhibition – cell lysate, 3D7 strain, counter-screen for P. falciparum growth inhibition project (AID 2304);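 also: 0% = vehicle and 100% = reference inhibitor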; conditions: P. falciparum 3D7 crude extract, LDH APAD/NBT absorbance; at 2 µM; active compounds read high
[4] = inhibition of 3D7 malaria parasite growth – strain 3D7 (AID 2306);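 also: 0% = DMSO wells and 100% = chloroquine plus artemisinin control wells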; conditions: P. falciparum 3D7 erythrocytic growth, LDH absorbance, 72 h; at 2 µM; active compounds read high
[5] = biological target: Calcium-dependent protein kinase 1 (Plasmodium falciparum (isolate 3D7)) (UniProt P62344); experiment: PfCDPK1 kinase inhibitors, biochemical, TCAMS library (AID 1159585; cut-off not given, nearly all actives have IC50 up to about 0.98 µM;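 also: inhibitors leave more ATP so luminescence rises with inhibition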); conditions: recombinant PfCDPK1, Kinase-Glo ATP depletion luminescence
[6] = biological target: Plasmodium falciparum protein kinase 6 (PK6, PF3D7_1337100) (UniProt Q8IDW1); experiment: PfPK6 kinase inhibitors, biochemical, TCAMS library (AID 1159586); conditions: recombinant PfPK6, Kinase-Glo ATP depletion luminescence
[7] = biological target: Protein kinase 7 (PK7), Plasmodium falciparum 3D7 (PF3D7_0213400) (UniProt Q7YTF7); experiment: inhibition of Plasmodium PK7 catalytic activity – biochemical, TCAMS antimalarial set, Kinase-Glo luminescence (AID 1159587); conditions: recombinant PfPK7, Kinase-Glo ATP depletion luminescence
[8] = biological target: Calcium-dependent protein kinase 4 (Plasmodium falciparum (isolate 3D7)) (UniProt Q8IBS5); experiment: PfCDPK4 kinase inhibitors, biochemical, TCAMS library (AID 1159588; cut-off not given, nearly all actives have IC50 up to about 0.91 µM); conditions: recombinant PfCDPK4, Kinase-Glo ATP depletion luminescence
Chain of Calcium-dependent protein kinase 4 (Plasmodium falciparum (isolate 3D7)) (Q8IBS5 whole entry, looked up): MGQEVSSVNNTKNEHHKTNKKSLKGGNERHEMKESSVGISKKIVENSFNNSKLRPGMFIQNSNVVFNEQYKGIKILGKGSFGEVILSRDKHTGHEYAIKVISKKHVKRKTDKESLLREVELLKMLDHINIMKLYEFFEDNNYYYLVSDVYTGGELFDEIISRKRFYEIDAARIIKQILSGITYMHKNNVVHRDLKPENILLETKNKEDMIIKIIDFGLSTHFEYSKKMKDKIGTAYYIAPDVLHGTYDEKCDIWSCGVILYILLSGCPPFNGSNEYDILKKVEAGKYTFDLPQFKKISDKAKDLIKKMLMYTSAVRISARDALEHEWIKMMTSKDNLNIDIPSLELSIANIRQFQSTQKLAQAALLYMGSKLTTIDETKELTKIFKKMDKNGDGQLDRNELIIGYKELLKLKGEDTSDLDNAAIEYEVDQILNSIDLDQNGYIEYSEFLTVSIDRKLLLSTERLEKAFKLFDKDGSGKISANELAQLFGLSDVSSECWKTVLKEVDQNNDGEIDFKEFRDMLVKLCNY

Chain of L-lactate dehydrogenase (Plasmodium falciparum (isolate CDC / Honduras)) (Q27743 whole entry, looked up): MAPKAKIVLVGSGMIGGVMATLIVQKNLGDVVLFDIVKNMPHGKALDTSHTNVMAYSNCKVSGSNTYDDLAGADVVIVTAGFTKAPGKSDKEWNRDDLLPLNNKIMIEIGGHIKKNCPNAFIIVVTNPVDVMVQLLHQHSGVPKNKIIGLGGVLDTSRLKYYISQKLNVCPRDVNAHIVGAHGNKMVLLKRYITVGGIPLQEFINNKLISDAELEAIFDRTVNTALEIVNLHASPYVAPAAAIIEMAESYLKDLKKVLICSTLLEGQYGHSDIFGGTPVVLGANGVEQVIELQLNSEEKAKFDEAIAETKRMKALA
Chain of Calcium-dependent protein kinase 1 (Plasmodium falciparum (isolate 3D7)) (P62344 whole entry, looked up): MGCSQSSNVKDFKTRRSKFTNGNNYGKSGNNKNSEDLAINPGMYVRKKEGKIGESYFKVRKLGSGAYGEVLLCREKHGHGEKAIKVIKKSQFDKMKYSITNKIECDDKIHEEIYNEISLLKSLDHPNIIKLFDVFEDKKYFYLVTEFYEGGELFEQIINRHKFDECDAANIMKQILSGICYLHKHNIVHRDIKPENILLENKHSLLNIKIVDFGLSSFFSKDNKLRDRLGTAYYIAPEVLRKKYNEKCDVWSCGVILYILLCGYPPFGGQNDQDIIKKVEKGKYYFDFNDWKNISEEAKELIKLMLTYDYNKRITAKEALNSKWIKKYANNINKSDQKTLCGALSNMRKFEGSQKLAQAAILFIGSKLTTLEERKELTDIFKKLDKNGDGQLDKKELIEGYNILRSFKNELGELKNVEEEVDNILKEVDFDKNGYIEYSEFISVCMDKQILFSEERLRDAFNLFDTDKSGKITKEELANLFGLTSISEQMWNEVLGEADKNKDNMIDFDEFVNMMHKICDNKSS
Chain of Plasmodium falciparum protein kinase 6 (PK6, PF3D7_1337100) (Q8IDW1 1-305): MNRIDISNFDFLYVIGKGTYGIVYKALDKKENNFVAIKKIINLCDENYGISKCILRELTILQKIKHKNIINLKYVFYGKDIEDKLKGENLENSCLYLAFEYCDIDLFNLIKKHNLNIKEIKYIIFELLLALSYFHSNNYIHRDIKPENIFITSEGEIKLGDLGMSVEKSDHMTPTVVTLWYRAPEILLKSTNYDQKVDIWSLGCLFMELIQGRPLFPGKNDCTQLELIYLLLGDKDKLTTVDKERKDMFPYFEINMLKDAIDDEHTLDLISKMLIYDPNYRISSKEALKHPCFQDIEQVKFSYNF
Chain of Protein kinase 7 (PK7), Plasmodium falciparum 3D7 (PF3D7_0213400) (Q7YTF7 1-343): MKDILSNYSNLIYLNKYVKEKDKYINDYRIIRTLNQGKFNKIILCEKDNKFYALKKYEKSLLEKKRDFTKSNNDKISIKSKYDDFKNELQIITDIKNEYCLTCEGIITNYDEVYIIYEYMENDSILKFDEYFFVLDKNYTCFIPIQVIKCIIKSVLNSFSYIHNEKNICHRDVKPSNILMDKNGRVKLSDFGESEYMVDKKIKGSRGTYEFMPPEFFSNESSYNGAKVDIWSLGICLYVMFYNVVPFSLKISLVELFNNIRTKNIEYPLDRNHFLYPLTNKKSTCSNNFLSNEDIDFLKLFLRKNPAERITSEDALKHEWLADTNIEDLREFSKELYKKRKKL

CN(C)c1ccc2c(c1)Sc1cc(N(C)C)ccc1N2C(=O)c1cccc(C(=O)O)c1
inactive: inhibition [2] 8% | inhibition [3] -3% | outcome [5] | outcome [6] | outcome [7] | outcome [8]
active: growth inhibition [1] 73% | growth inhibition [4] 99%

COc1ccc(OC)c(NC(=O)c2c(-c3c(F)cccc3Cl)noc2C)c1
active: growth inhibition [4] 94%
inactive: growth inhibition [1] 25% | inhibition [2] -1% | inhibition [3] -1% | outcome [5] | outcome [6] | outcome [7] | outcome [8]

CCOC(=O)C1=C(C)NC2=C(C(=O)CC(C)(C)C2)C1c1ccc(Cl)cc1 (stereo not drawn)
active: growth inhibition [1] 84% | growth inhibition [4] 96%
inactive: inhibition [2] 4% | inhibition [3] 1% | outcome [5] | outcome [6] | outcome [7] | outcome [8]

Cc1cc(=O)c(-c2ccc(Oc3ccc(F)cc3)cc2)c(C)[nH]1
inactive: inhibition [2] -3% | inhibition [3] 3% | outcome [5] | outcome [6] | outcome [7] | outcome [8]
active: growth inhibition [1] 59% | growth inhibition [4] 85%

Cn1c2c(c3ccccc31)CN(CCC1(c3ccc(Cl)c(Cl)c3)CN(C(=O)Cc3ccccc3)CCO1)CC2 (stereo not drawn)
active: growth inhibition [1] 91% | growth inhibition [4] 95%
inactive: inhibition [2] 22% | inhibition [3] 0% | outcome [5] | outcome [6] | outcome [7] | outcome [8]

Fc1ccc2nc(-c3cccc(-c4ccc(CNCc5ccccc5)cc4)c3)[nH]c2c1
inactive: inhibition [2] 27% | inhibition [3] -1% | outcome [5] | outcome [6] | outcome [7] | outcome [8]
active: growth inhibition [1] 89% | growth inhibition [4] 102%

Cc1cccc2[nH]c(-c3ccc(-c4ccc(NC(=O)NCc5ccccc5)cc4)s3)nc12
inactive: growth inhibition [1] 8% | inhibition [3] 5% | outcome [5] | outcome [6] | outcome [7] | outcome [8]
active: inhibition [2] 79% | growth inhibition [4] 93%

CC[C@H](NC(=O)c1c(CN2CCC(N3CCCCC3)CC2)c(-c2ccccc2)nc2cc(O)ccc12)c1ccccc1
active: growth inhibition [4] 94%
inactive: growth inhibition [1] 13% | inhibition [2] 15% | inhibition [3] 2% | outcome [5] | outcome [6] | outcome [7] | outcome [8]

O=[N+]([O-])c1ccc(CNCCCCCCNCc2ccc([N+](=O)[O-])c3ccccc23)c2ccccc12
inactive: inhibition [3] 0% | outcome [5] | outcome [6] | outcome [7] | outcome [8]
active: growth inhibition [1] 98% | inhibition [2] 88% | growth inhibition [4] 102%

Cc1cc(N2CCCC2)nc(Nc2ccc(NC(=O)c3cccc(F)c3)cc2)n1
active: growth inhibition [4] 97%
inactive: growth inhibition [1] 28% | inhibition [2] 39% | inhibition [3] -3% | outcome [5] | outcome [6] | outcome [7] | outcome [8]

O=C(Nc1ccc(N2CCN(Cc3cccc(F)c3)CC2)cc1)c1cccs1
active: growth inhibition [1] 92% | growth inhibition [4] 95%
inactive: inhibition [2] -5% | inhibition [3] -1% | outcome [5] | outcome [6] | outcome [7] | outcome [8]

COc1ccccc1OCCN(CC(O)COc1cccc2[nH]c3ccccc3c12)CC(O)COc1cccc2[nH]c3ccccc3c12 (stereo not drawn)
inactive: inhibition [2] 16% | inhibition [3] -8% | outcome [5] | outcome [6] | outcome [7] | outcome [8]
active: growth inhibition [1] 96% | growth inhibition [4] 97%

Cc1cc(-c2ccc(NC(=O)Nc3ccc4nccc(N5CCN(C)CC5)c4c3)cc2C)cc(C)n1
active: growth inhibition [1] 76% | growth inhibition [4] 100%
inactive: inhibition [2] -2% | inhibition [3] 4% | outcome [5] | outcome [6] | outcome [7] | outcome [8]

Cc1cc(NC(=O)c2cccs2)ccc1OC1CCN(Cc2ccccc2)CC1
inactive: inhibition [2] 10% | inhibition [3] 4% | outcome [5] | outcome [6] | outcome [7] | outcome [8]
active: growth inhibition [1] 91% | growth inhibition [4] 95%

S=C(NN=Cc1ccccn1)Nc1ccc2c(c1)OCCO2
active: inhibition [2] 55% | growth inhibition [4] 82%
inactive: growth inhibition [1] 33% | inhibition [3] 6% | outcome [5] | outcome [6] | outcome [7] | outcome [8]

CC(C)(C)c1ccc(OC(=O)c2ccc(NC(=O)N[C@@H](Cc3ccc(O)cc3)C(=O)NC3CCN(Cc4ccc(O)cc4)C3)cc2)cc1 (stereo partly drawn)
inactive: inhibition [2] 0% | inhibition [3] -3% | outcome [5] | outcome [6] | outcome [7] | outcome [8]
active: growth inhibition [1] 67% | growth inhibition [4] 92%

Cc1cc(CN2CCCN(c3ccc4c(c3)CCN(Cc3ccc(-c5ncc[nH]5)cc3)CC4)CC2)n(C)n1
inactive: growth inhibition [1] 8% | inhibition [2] 5% | inhibition [3] 5% | outcome [5] | outcome [6] | outcome [7] | outcome [8]
active: growth inhibition [4] 86%

CCOC(=O)c1cnc2cc(N3CCCC3)c(Cl)cc2c1OCC
inactive: inhibition [2] 0% | inhibition [3] -2% | outcome [5] | outcome [6] | outcome [7] | outcome [8]
active: growth inhibition [1] 97% | growth inhibition [4] 97%

NC1CCCN(Cc2cccc(-c3ccc(-c4nc5ccccc5[nH]4)cc3)c2)C1 (stereo not drawn)
inactive: inhibition [2] 25% | inhibition [3] -6% | outcome [5] | outcome [6] | outcome [7] | outcome [8]
active: growth inhibition [1] 73% | growth inhibition [4] 101%

O=C(N[C@@H](Cc1ccccc1)C(=O)NC1CCCCCC1)c1ccc(O)c(-c2cccc(C(F)(F)F)c2)c1
inactive: inhibition [2] -10% | inhibition [3] -1% | outcome [5] | outcome [6] | outcome [7] | outcome [8]
active: growth inhibition [1] 70% | growth inhibition [4] 98%

CCCC1(NC[C@@H](O)[C@H](Cc2ccccc2)NC(=O)c2cc(NCC)cc(N3CCCCS3(=O)=O)c2)CCC1
inactive: inhibition [2] -8% | inhibition [3] -1% | outcome [5] | outcome [6] | outcome [7] | outcome [8]
active: growth inhibition [1] 86% | growth inhibition [4] 100%

CC(C)(C)CCN1CCC(CNC(=O)c2cc(-c3cccc(Cl)c3)cs2)C1 (stereo not drawn)
active: inhibition [2] 50% | growth inhibition [4] 99%
inactive: growth inhibition [1] 13% | inhibition [3] 3% | outcome [5] | outcome [6] | outcome [7] | outcome [8]

CC(=O)Nc1nc(C(=O)Nc2ccc(-c3cccc(-c4nc5ccccc5[nH]4)c3)cc2)cs1
inactive: inhibition [3] -10% | outcome [5] | outcome [6] | outcome [7] | outcome [8]
active: growth inhibition [1] 83% | inhibition [2] 68% | growth inhibition [4] 99%

O=C(Nc1ccc(-c2nc3ccccc3[nH]2)cc1)c1cnc(Cl)c(Cl)c1
active: growth inhibition [1] 95% | growth inhibition [4] 102%
inactive: inhibition [2] 11% | inhibition [3] 0% | outcome [5] | outcome [6] | outcome [7] | outcome [8]

CC(=O)Nc1ccc(NC(=O)c2cc(-c3cc(Cl)ccc3O)n[nH]2)cc1
active: growth inhibition [1] 100% | growth inhibition [4] 100%
inactive: inhibition [2] 1% | inhibition [3] -2% | outcome [5] | outcome [6] | outcome [7] | outcome [8]

COc1ccc2c(c1)c(C1CCN(CCCCNC(=O)c3ccc(-c4ccc(C(F)(F)F)cc4)cc3)CC1)cn2C(C)C
inactive: growth inhibition [1] 21% | inhibition [2] 26% | inhibition [3] 0% | outcome [5] | outcome [6] | outcome [7] | outcome [8]
active: growth inhibition [4] 99%

O=C(N1CCN(c2cccc(C(F)(F)F)c2)CC1)C(Cl)(Cl)Cl
active: growth inhibition [4] 89%
inactive: growth inhibition [1] 35% | inhibition [2] -8% | inhibition [3] 2% | outcome [5] | outcome [6] | outcome [7] | outcome [8]

CC[C@H](C)CNC(=O)c1cccc(-c2cccc(CN3CCC(N4CCCC4)CC3)c2)n1
active: growth inhibition [1] 86% | growth inhibition [4] 101%
inactive: inhibition [2] 9% | inhibition [3] 1% | outcome [5] | outcome [6] | outcome [7] | outcome [8]

COCc1nc(-c2ccccc2)nc(N2CCN(C(=O)NC(C)C)CC2)c1Cc1ccccc1F
inactive: inhibition [2] 35% | inhibition [3] -3% | outcome [5] | outcome [6] | outcome [7] | outcome [8]
active: growth inhibition [1] 94% | growth inhibition [4] 96%

NC(=O)c1ccsc1NC(=O)CNC(c1ccc(F)cc1)c1cccs1 (stereo not drawn)
inactive: inhibition [2] 31% | inhibition [3] -2% | outcome [5] | outcome [6] | outcome [7] | outcome [8]
active: growth inhibition [1] 71% | growth inhibition [4] 92%

CC(C)N1CCN(C(CN2CCN(CCCOc3ccccc3-c3ccccc3)CC2)c2ccc(F)cc2)CC1 (stereo not drawn)
inactive: inhibition [3] 5% | outcome [5] | outcome [6] | outcome [7] | outcome [8]
active: growth inhibition [1] 96% | inhibition [2] 98% | growth inhibition [4] 100%

Clc1ccc2c(N3CCCNCC3)ccnc2c1
active: growth inhibition [1] 99% | growth inhibition [4] 100%
inactive: inhibition [2] 11% | inhibition [3] -1% | outcome [5] | outcome [6] | outcome [7] | outcome [8]

Cc1cc(O)c(CN(C)Cc2ccc3c(c2)OCCO3)cc1C(C)C
active: growth inhibition [4] 98%
inactive: growth inhibition [1] 47% | inhibition [2] 10% | inhibition [3] -3% | outcome [5] | outcome [6] | outcome [7] | outcome [8]

Cn1nccc1C(=O)NCCNCc1cccc(-c2ccc(-c3nc4ccc(C(F)(F)F)cc4[nH]3)s2)c1
active: growth inhibition [1] 99% | growth inhibition [4] 100%
inactive: inhibition [2] 36% | inhibition [3] -6% | outcome [5] | outcome [6] | outcome [7] | outcome [8]

CN(c1ccccc1C(=O)Nc1cc(Cl)ccc1Oc1ccccc1)S(=O)(=O)c1ccccc1
active: growth inhibition [4] 99%
inactive: growth inhibition [1] 42% | inhibition [2] 47% | inhibition [3] 7% | outcome [5] | outcome [6] | outcome [7] | outcome [8]

CCn1cc(CN2C(=O)C(c3ccccc3)(c3ccccc3)N=C2N)cn1
active: growth inhibition [1] 60% | growth inhibition [4] 95%
inactive: inhibition [2] 7% | inhibition [3] -2% | outcome [5] | outcome [6] | outcome [7] | outcome [8]

Cc1cccc(C(=O)NC(NC(=S)Nc2cc(Cl)ccc2Cl)C(Cl)(Cl)Cl)c1 (stereo not drawn)
inactive: inhibition [2] -8% | inhibition [3] 1% | outcome [5] | outcome [6] | outcome [7] | outcome [8]
active: growth inhibition [1] 61% | growth inhibition [4] 94%

CO/C(=C\C=C\c1cc2cc(Cl)c(Cl)cc2[nH]1)C(=O)NCCCN1CC(C)N(C)CC1C (stereo not drawn)
inactive: inhibition [2] 38% | inhibition [3] -2% | outcome [5] | outcome [6] | outcome [7] | outcome [8]
active: growth inhibition [1] 73% | growth inhibition [4] 92%

O=C(Nc1ccc(Cl)cc1)c1ccc(S(=O)(=O)NCC2CCN(CC3CCCCC3)CC2)cc1
inactive: growth inhibition [1] 8% | inhibition [2] 40% | inhibition [3] -2% | outcome [5] | outcome [6] | outcome [7] | outcome [8]
active: growth inhibition [4] 93%

CC(C)OC(=O)c1cccnc1SCC(=O)Nc1ccc(C(F)(F)F)cc1Cl
inactive: inhibition [2] 3% | inhibition [3] -3% | outcome [5] | outcome [6] | outcome [7] | outcome [8]
active: growth inhibition [1] 88% | growth inhibition [4] 97%

COc1ccc(C=NNc2nc(-c3ccccc3)cc(=O)[nH]2)cc1OC
inactive: inhibition [2] 22% | inhibition [3] 4% | outcome [5] | outcome [6] | outcome [7] | outcome [8]
active: growth inhibition [1] 93% | growth inhibition [4] 92%
